Source: PubChem (Johns Hopkins Ion Channel Center)
Only some compounds are listed: those with a hit (about 1.6% of all), similar ones and a draw of the others.
KCNQ2 block: rat KCNQ2 potassium channel inhibitors, primary screen, cell-based, CHO-K1, FluxOR thallium flux, B-score. 20 min; active compounds read low. B-score at 10 µM. 310,000 compounds, 1.1% hits. AID 2156, 2009;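 active = fluorescence ratio B-score at most minus 3 library SDs, with starting brightness B-score within 2 library SDs, cut at about -5.5 in these data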
KCNQ2 pot: potentiators of rat KCNQ2 potassium channel; Potassium voltage-gated channel subfamily KQT member 2 (Rattus norvegicus), O88943; 310,000 compounds, 0.54% hits; CHO-K1 KCNQ2, FluxOR thallium flux fluorescence; active compounds read high; B-score at 10 µM;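 active = fluorescence ratio B-score at least 3 SD of library B-scores, with initial fluorescence B-score within 3 of them, cut at about 5.3 in these data; same plate scores as AID 2156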;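 note: B-score of peak minus minimum over baseline fluorescence ratio after K+ and Tl+ stimulus; positive B-score means potentiation of KCNQ2 with more thallium influx and brighter signal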
KCNQ2 inh conf: rat KCNQ2 potassium channel inhibitors, confirmation, cell-based, thallium flux; shares compounds with KCNQ2 block; KCNQ2-expressing cells, inhibition; active compounds read low; activity change, negative = inhibition, % at 10 µM; 1,000 compounds, 57% hits; AID 493025, 2011;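 note: 0% = vehicle wells and values are ratio percent relative to vehicle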
KCNQ1 spec: human KCNQ1 channel inhibition, counter-screen for KCNQ2 inhibitor project, cell-based, FluxOR thallium flux; AID 493026, 2011; activity change, negative = inhibition, % at 10 µM; 1,000 compounds, 15% hits; KCNQ1-expressing cells, FluxOR thallium flux fluorescence; active compounds read low; shares compounds with KCNQ2 block;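 active = activity change at least 3 SD of negative controls below their mean in both duplicate wells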;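 note: CHO cells stably transfected with KCNQ1 and depolarized by potassium stimulus; peak minus minimum fluorescence over baseline after thallium addition; 0% = vehicle negative control and -100% = blank without thallium stimulus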
Target sequence (P51787 whole entry, looked up): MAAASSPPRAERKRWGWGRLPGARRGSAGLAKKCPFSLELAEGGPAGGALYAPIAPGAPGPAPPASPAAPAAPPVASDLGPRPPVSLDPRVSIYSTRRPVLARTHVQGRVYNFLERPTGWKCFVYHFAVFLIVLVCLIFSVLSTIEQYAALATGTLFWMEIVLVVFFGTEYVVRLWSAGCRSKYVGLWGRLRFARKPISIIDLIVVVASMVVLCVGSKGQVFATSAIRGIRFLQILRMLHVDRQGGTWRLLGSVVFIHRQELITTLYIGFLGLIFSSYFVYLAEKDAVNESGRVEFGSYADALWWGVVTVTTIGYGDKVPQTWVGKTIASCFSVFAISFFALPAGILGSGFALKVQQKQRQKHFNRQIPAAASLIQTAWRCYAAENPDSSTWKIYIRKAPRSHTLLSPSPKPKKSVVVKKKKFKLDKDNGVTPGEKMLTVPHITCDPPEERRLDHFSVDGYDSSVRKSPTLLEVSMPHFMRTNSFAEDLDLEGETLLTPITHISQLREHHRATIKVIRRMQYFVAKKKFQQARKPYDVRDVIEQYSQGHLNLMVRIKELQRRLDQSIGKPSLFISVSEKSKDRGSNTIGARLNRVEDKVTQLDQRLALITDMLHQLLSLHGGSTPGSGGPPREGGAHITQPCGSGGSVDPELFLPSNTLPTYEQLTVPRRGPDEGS
CHO parental ctr: thallium flux change in parental CHO cells, counter-screen for KCNQ2 inhibitor project | shares compounds with KCNQ2 block | active compounds read low | activity change, % at 10 µM | 1,000 compounds, 14% hits;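 note: 0% = vehicle negative controls with stimulus buffer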
KCNQ2 patch conf: rat KCNQ2 channel inhibitors, confirmation, cell-based, automated patch clamp, single concentration | KCNQ2-expressing cells, automated patch clamp current | shares compounds with KCNQ2 block | calls only at 10 µM | 550 compounds, 49% hits
Numbers without * were called inactive; i = inactive; . = not tested or not shown; + = active, no number. Unless noted, the rule behind the calls is not given here.

SMILES	KCNQ2 block	KCNQ2 pot	KCNQ2 inh conf	KCNQ1 spec	CHO parental ctr	others
CC(=O)Nc1cccc(NC(=O)CSc2nnc3ccc(-c4ccccn4)nn23)c1	i	0.75	.	.	.
COc1cc(/C=C2\SC(=S)N(NC(=O)c3ccccc3O)C2=O)ccc1O	i	.	.	.	.
O=C(CSc1nc2ccccc2c(=O)n1Cc1ccco1)NCc1ccco1	i	1.1	.	.	.
O=c1c2c(n3nnnc3n1Cc1ccccc1)-c1ccccc1CC21CCCC1	i	.	.	.	.
O=C(COC(=O)/C(=C/c1cccs1)c1cccs1)NC(c1ccccc1)c1ccccc1	-8.6*	-8.6	i	i	i
O=[N+]([O-])c1cccc(/C=N\N2CCN(Cc3ccccc3Cl)CC2)c1	-7.3*	-7.3	i	i	i
CC(C)c1nc2cc(Cl)ccc2n(Cc2ccccc2)c1=O	i	0.79	.	.	.
CS(=O)(=O)c1ccc2nc(NC(=O)Cc3ccccc3)sc2c1	i	0.02	.	.	.
COc1ccc(-c2ccnc(SCC(=O)c3ccc(OC)c(OC)c3)n2)cc1	i	1.5	.	.	.
Cn1cc(C(=O)NCC2COc3ccccc3O2)c(=O)c2cc(S(=O)(=O)N3CCCCC3)ccc21 (centres undefined)	i	1.2	.	.	.
COC(=O)c1ccc(-c2ccc(/C=N/NC(=O)Cc3nnc(N)s3)o2)cc1	i	0.12	.	.	.
CCCCC1(Cc2cccc([N+](=O)[O-])c2)C(=O)N(c2ccccc2)N(c2ccccc2)C1=O	-6.9*	-6.9	.	.	.
c1ccc(C2=Nc3c(ccc4ccccc34)C(c3ccncc3)=NN2)cc1	-12*	-12	-29%*	i	i	KCNQ2 patch conf=+
CC1CCN(C(=O)CSc2nc3c(c(=O)n(C)c(=O)n3C)n2C)CC1	i	1.4	.	.	.
O=C(Nc1ccncc1)Nc1cccc(F)c1	i	.	.	.	.
Clc1ccc(/C(Cc2nc3ccccc3[nH]2)=N\Nc2ccccc2)cc1	-6.6*	-6.6	-38%*	i	i	KCNQ2 patch conf=i
N#Cc1nc(Cc2cccc3ccccc23)oc1N1CCN(c2ccccc2)CC1	i	.	.	.	.
CC(C)=CCc1cc([C@@H]2CC(=O)c3ccc(O)c(CC=C(C)C)c3O2)ccc1O	-9*	-9	i	i	i
COC(=O)CC1COc2ccccc2N1C(=O)c1ccc(C(C)(C)C)cc1 (centres undefined)	-6.8*	-6.8	-29%*	i	i	KCNQ2 patch conf=+
O=C1c2ccccc2NC2(CCCC2)N1NS(=O)(=O)c1ccccc1	i	0.14	.	.	.
CC1CCCN(c2ccc(C(=O)OCC(=O)N3c4ccccc4Sc4ccccc43)cc2[N+](=O)[O-])C1 (centres undefined)	i	.	.	.	.
CCC(C)n1c(NC(=O)c2ccccc2)c(C#N)c2nc3ccccc3nc21 (centres undefined)	i	.	.	.	.
COc1cccc(NC(=O)c2cccs2)c1	i	1.9	.	.	.
CCOC(=O)CSc1nnc(CNc2ccccc2Cl)n1-c1ccccc1	-6.7*	-6.7	-25%*	i	i	KCNQ2 patch conf=+
Cc1ccc(S(=O)(=O)NNC(=O)c2ccc(NC(=O)C3CC3)cc2)cc1	i	1.2	.	.	.
SMILES	KCNQ2 block	KCNQ2 pot	KCNQ2 inh conf	KCNQ1 spec	CHO parental ctr	others
O=c1oc(-c2ccccc2)nc2c1C1(CCCCC1)Cc1ccccc1-2	-8.7*	-8.7	i	i	i
CCOC(=O)N1CCN(c2nc3ccccc3nc2C(C#N)C(=O)NCCc2ccccc2)CC1 (centres undefined)	-8.7*	-8.7	i	i	i
COc1cc(/C=C2\SC(=Nc3ccccc3)N(CCc3c[nH]c4ccccc34)C2=O)ccc1OC(C)C(=O)O (centres undefined)	i	.	.	.	.
C=CCn1c(NCc2cc(C)ccc2O)nc2ccccc21	-7.1*	-7.1	-16%*	i	i	KCNQ2 patch conf=+
CC1CCCC/C1=N/Nc1ccc([N+](=O)[O-])cc1[N+](=O)[O-] (centres undefined)	i	0.38	.	.	.
CC(/C=N/NC(=O)c1cc(-c2ccccc2)nc2ccccc12)=C\c1ccco1	i	.	.	.	.
COc1ccccc1CC(=O)NC1CCCCCC1	i	1.9	.	.	.
c1ccc(-c2ccccc2OCCN2CCCC2)cc1	i	.	.	.	.
Cc1ccc(C(=O)NCC(c2ccco2)N2CCc3ccccc3C2)cc1C (centres undefined)	-8.8*	-8.8	-28%*	i	i
COc1ccc(CCNc2cc(C)nc(N)n2)cc1OC	i	.	.	.	.
Cc1noc(C)c1CSCC(=O)N1CCN(c2ccc(F)cc2)CC1	i	.	.	.	.
COc1ccccc1CNC(=O)C(CC(C)C)NC(=O)C1CCC(C)CC1 (centres undefined)	-8.2*	-8.2	-28%*	i	i	KCNQ2 patch conf=+
O=C1CN(C(=O)CC2C(=O)NCCN2Cc2ccccc2C(F)(F)F)CCN1 (centres undefined)	i	.	.	.	.
Cc1cccc(/C=N/NC(=O)c2c(-c3ccccc3)noc2C)c1O	i	.	.	.	.
CCn1cnc2c1c(=O)n(Cc1csc(-c3ccccc3)n1)c(=O)n2Cc1ccccc1	-9.4*	-9.4	-16%*	i	i	KCNQ2 patch conf=i
CN(CCOc1ccccc1)S(=O)(=O)c1ccc2oc3ccccc3c2c1	-7.8*	-7.8	-16%*	i	i	KCNQ2 patch conf=i
CC(C(=O)NCC1CCCCC1)N(C)Cc1ccc(Cl)cc1 (centres undefined)	-6.7*	-6.7	i	i	i
Cc1ccc(C(=O)Nc2cccc(N(C)S(C)(=O)=O)c2)cc1S(=O)(=O)Nc1ccccc1	i	1.6	.	.	.
CC(C)=CCc1cc2c(=O)c3c(O)c4c(cc3oc2c(O)c1O)OC(C)C4(C)C (centres undefined)	-8.6*	-8.6	i	i	i
O=C(COc1ccc(Br)cc1CNCCc1ccccc1)NCc1ccccc1	-7.6*	-7.6	-32%*	i	i	KCNQ2 patch conf=+
Cc1cc(C(=O)CCC(=O)N2CCN(S(=O)(=O)c3cccs3)CC2)c(C)s1	i	4.9	.	.	.
CNC[C@H](O)c1cccc(O)c1	i	0.71	.	.	.
COc1ccccc1OCCn1cc(C(=O)c2ccco2)c2ccccc21	i	.	.	.	.
O=C(O)c1ccc(Cl)c(S(=O)(=O)Nc2ccccc2Cc2ccccc2)c1	i	.	.	.	.
FC(F)(F)c1cnc(Oc2ccc(-c3nnco3)cc2)c(Cl)c1	i	.	.	.	.
COc1cc(/C=C/[N+](=O)[O-])ccc1OCc1cccc(C(=O)O)c1	i	4	.	.	.
O=C(/C=C/c1cn(-c2ccccc2)nc1-c1cccnc1)N1CCCCC1	i	.	.	.	.
